The record followed here is PubChem BioAssay (NCATS).

Inconclusive results are not listed. Activity calls are given as the source filed them. Calls follow the shape of the dose curve; as a rule, active = well fitted inhibition curve with a large enough effect; inconclusive = small, poorly fitted or top-dose-only effect; inactive = flat fitted curve, though single readings scatter.

The nature of experiment [1]: qHTS profiling for inhibitors of Plasmodium falciparum proliferation (AID 504749).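 As to activity, negative = inhibition: 0% = DMSO vehicle and full inhibition = artemisinin control.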 As to all read-outs here: nearly all actives have a fitted effect of over 60% in size. The settings on record: P. falciparum in erythrocytes, SYBR Green DNA, 72 h; for activity, negative = inhibition: at 28.7 µM (top of the series). Put shortly:
(§1)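 Quantitative HTS: compounds pinned into medium, infected erythrocytes added (0.3% parasitemia, 2.5% hematocrit), 72 h culture at 37 C under 5% CO2. Saponin/Triton lysis with SYBR Green I, overnight RT, then fluorescence read.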
On the technique in general: In qHTS, concentration-response curves come from the screen itself.

Another experiment concerns 3D7. Described as above. To be noted: P. falciparum in erythrocytes, SYBR Green DNA, 72 h; series mostly up to 28.7 µM. In a few lines: as §1
For another experiment, the system named is 7G8. Described as above. To be noted: P. falciparum in erythrocytes, SYBR Green DNA, 72 h; series mostly up to 28.7 µM. Put shortly: as §1
The test system of a further experiment is AA1029. The experiment is described as above. The settings on record: P. falciparum in erythrocytes, SYBR Green DNA, 72 h; series mostly up to 28.7 µM. Put shortly:
as §1

For another experiment, the system named is AS120. Described as above. To be noted: P. falciparum in erythrocytes, SYBR Green DNA, 72 h; series mostly up to 28.7 µM. Put shortly: as §1
A further experiment deals with ATS189. The experiment is described as above. To be noted: P. falciparum in erythrocytes, SYBR Green DNA, 72 h; series mostly up to 28.7 µM. Put shortly: as §1
The test system of a further experiment is ATS95. Described as above. The settings on record: P. falciparum in erythrocytes, SYBR Green DNA, 72 h; series mostly up to 28.7 µM. In a few lines:
as §1

The subject of a further experiment is C2A. Described as above. To be noted: P. falciparum in erythrocytes, SYBR Green DNA, 72 h; series mostly up to 28.7 µM. In a few lines:
as §1

The test system of another experiment is CP185. The experiment is described as above. To be noted: P. falciparum in erythrocytes, SYBR Green DNA, 72 h; series mostly up to 28.7 µM. Put shortly: as §1
The test system of the next experiment is CP191. Described as above. The settings on record: P. falciparum in erythrocytes, SYBR Green DNA, 72 h; series mostly up to 28.7 µM. Put shortly:
as §1

Another experiment deals with CP192. Described as above. To be noted: P. falciparum in erythrocytes, SYBR Green DNA, 72 h; series mostly up to 28.7 µM. In a few lines: as §1
Potency is read from the fitted curve at half-maximal effect.

Take `C=C1C(CCl)(CCl)C2(Cl)C(Cl)C(Cl)C1(Cl)C2(Cl)Cl` (centres undefined): the Potency in [1] (parasite line A) is 2.51 µM (active); in experiment [1] (parasite line B), 1.26 µM (active); in the experiment on 3D7, 1.78 µM (active); in the experiment with 7G8 it was 0.282 µM (active); with AA1029, 3.16 µM (active); in the experiment on AS120 it was 2 µM (active). Also, the Potency in the experiment on ATS189 was 3.16 µM (active); in the experiment with ATS95 it was 3.16 µM (active); with C2A it was 3.16 µM (active); in the experiment on CP185, 3.16 µM (active); with CP191, 3.16 µM (active); in the experiment on CP192 it was 5.36 µM (active).
For `O=S(=O)(O)CCCS(=O)(=O)O`, the activity, negative = inhibition in experiment [1] (parasite line A) is -6.14% (inactive); in [1] (parasite line B) it was 2.06% (inactive). Further, the Potency entry with 3D7, in the experiment on 7G8, with AA1029, in the experiment on AS120, with ATS189 and in the experiment with ATS95 was “inactive” in each case. Also, the Potency entry in the experiment with C2A, with CP185, with CP191 and in the experiment on CP192 was “inactive” throughout.
As to `[O]=[Bi][O]C(=O)[O][Bi]=[O]`, the activity, negative = inhibition in experiment [1] (parasite line A) was 3.84% (inactive); in [1] (parasite line B), -1.66% (inactive). The Potency result in the experiment on 3D7, in the experiment with AA1029, in the experiment with AS120, in the experiment on ATS189, with ATS95 and with C2A was “inactive” throughout. For the same molecule, the Potency entry in the experiment with CP185, with CP191 and with CP192 was “inactive” in each case. Further, the Potency with 7G8 is 10 µM (active).
Take `OCCOCCOCCO`: the activity, negative = inhibition in [1] (parasite line A) is 16.8% (inactive); in [1] (parasite line B), 11.6% (inactive). The Potency entry in the experiment with 3D7, in the experiment with 7G8, in the experiment on AA1029, in the experiment with AS120, with ATS189 and in the experiment on ATS95 was “inactive” in each case. Besides, the Potency entry with C2A, in the experiment on CP185 and in the experiment with CP191 was “inactive” throughout.
Consider `[O-][N+](=Nc1ccccc1)c1ccccc1`, for which the activity, negative = inhibition in experiment [1] (parasite line A) is -5.95% (inactive); in [1] (parasite line B), -6.73% (inactive). In addition, the Potency result in the experiment on 3D7, with 7G8, in the experiment with AA1029, with AS120, in the experiment with ATS189 and with ATS95 was “inactive” each time. For the same molecule, the Potency result in the experiment with C2A, with CP185, in the experiment on CP191 and in the experiment with CP192 was “inactive” in each case.
On to `c1ccc2c(c1)OCC(CN1CCCCC1)O2` (centres undefined), for which the activity, negative = inhibition was 4.84% (inactive) in experiment [1] (parasite line A) and 0.843% (inactive) in experiment [1] (parasite line B). The Potency entry in the experiment with 3D7, in the experiment on 7G8, in the experiment on AA1029, with AS120, in the experiment with ATS189 and with ATS95 was “inactive” each time. For the same molecule, the Potency entry with C2A, with CP185, with CP191 and with CP192 was “inactive” throughout.
On to `CC(=O)[O][Al][O]C(C)=O`, for which the values for the activity, negative = inhibition in experiment [1] (parasite line A) and in experiment [1] (parasite line B) were 4.56% (inactive) and 3.22% (inactive), respectively. Moreover, the Potency result in the experiment on 3D7, with 7G8, with AA1029, in the experiment with AS120, in the experiment on ATS189 and in the experiment on ATS95 was “inactive” throughout. Further, the Potency entry in the experiment on C2A, in the experiment with CP185 and in the experiment with CP191 was “inactive” each time.
On to `CC(C)CCCC(C)NC(C)C` (centres undefined), for which the activity, negative = inhibition in experiment [1] (parasite line A) was -16.1% (inactive); in experiment [1] (parasite line B) it was -1.21% (inactive). In addition, the Potency result in the experiment with 3D7, with 7G8, in the experiment on AA1029, in the experiment on AS120, in the experiment with ATS189 and in the experiment on ATS95 was “inactive” each time. The Potency result in the experiment with C2A, in the experiment with CP185, in the experiment with CP191 and in the experiment with CP192 was “inactive” throughout.
